PubChem BioAssay

system: Fibrinogen (Alexa647-labelled); experiment: fibrinogen binders on compound microarrays, profiling panel, artefact control for SMM control-protein annotation, biochemical, small-molecule microarray, 635/667 nm fluorescence (AID 1131); settings: fibrinogen-A647 binding fluorescence, higher = more signal;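 also: z-score merges 667 nm fluorescence with per-spot signal-to-noise over triplicate slides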

| Structure (SMILES) | composite z-score |
| --- | --- |
| C=CC[C@H](OC(=O)Nc1ccc(SC)cc1)c1ccc(O)c2ccccc12 | 0.938 |
| O=C1O[C@@H](c2ccccc2)[C@@H](c2ccccc2)N2[C@@H](c3ccc(OCCO)cc3)[C@]3(C(=O)Nc4ccc(C#CC5=CCCCC5)cc43)[C@@H](C(=O)NC[C@H](O)c3ccccc3)[C@H]12 | 0.829 |
| O=C1O[C@H](c2ccccc2)[C@H](c2ccccc2)N2[C@H]1[C@@H](C(=O)O)[C@]1(C(=O)Nc3ccc(C#CCCO)cc31)[C@H]2c1ccccc1OCCO | 0.289 |
| CC(C)c1ccc(NN2C(C(O)c3ccc(C#N)cc3)C=CC3C(=O)N(c4ccccc4)C(=O)C32)cc1 (stereo not given) | 1.04 |
| C[N+](C)(C)CCCC[C@@H]1NC(=O)[C@@H]2C[C@H](C(=O)NCCCCCCN)[C@H](c3cccc(OCCO)c3)N2C1=O | 0.841 |
| CC(C)[Si]1(C(C)C)OCc2cc(C3CC3)nc(-c3ccc(Oc4ccccc4)cc3)c21 | -0.753 |
| COCCOC(=O)N1C(=O)[C@@]2(c3cc(C#CC4(O)CCCCCC4)ccc31)[C@H](c1ccc(O)cc1)N1[C@H](c3ccccc3)[C@H](c3ccccc3)OC(=O)[C@H]1[C@@H]2C(=O)N1CCN(c2ncccn2)CC1 | 0.576 |
| COC(=O)c1c(CC[C@@H](CO)NC(=O)N[C@@H](C)Cn2cc(-c3ccccn3)nn2)oc(C(C)=O)c1C(=O)OC | -0.676 |
| CCOC(=O)[C@@H]1CCCCN1C(=O)C(=O)OC | -0.23 |
| CN(C)c1ccc(C(O)C2C=CC3C(=O)NC(=O)C3N2Nc2ccccn2)cc1 (stereo not given) | 0.309 |
| CC#CCO[Si](C#Cc1ccccc1)(C(C)C)C(C)C | -0.965 |
| CC(=O)N1CC2(CC2)CC1c1ccccc1 (stereo not given) | 0.59 |
| COCCOC(=O)N1C(=O)[C@@]2(c3cc(C#CCC(C(=O)OC)C(=O)OC)ccc31)[C@H](c1ccc(OCCO)cc1)N1[C@H](c3ccccc3)[C@H](c3ccccc3)OC(=O)[C@H]1[C@@H]2C(=O)N1CCc2cc(OC)c(OC)cc2C1 | 0.889 |
| C=CCC(OC(C)=O)[C@@H]1[C@@H](N(Cc2cccc3ccccc23)C(=O)Cc2ccc(F)cc2)c2cc(OCCCO)ccc2N1C(=O)c1ccc2ccccc2c1 (stereo not given in full) | 0.131 |
| CN1C2C=C(CCCO)C(C3C(=O)N(C(N)=O)C(=O)C32)C1C1CC1 (stereo not given) | 0.481 |
| CCCN1C(=O)[C@]2(Cc3ccccc31)N=C(c1ccc(OCCCO)cc1)O[C@@H]2c1ccccc1 | 0.971 |
| NCCCCCNC(=O)[C@@H]1C[C@@H]2C(=O)N[C@@H](CCCCN)C(=O)N2[C@@H]1c1ccc(O)cc1 | 0.782 |
| Cc1ccc(C(C)CC(O)C2C=CC3C(=O)N(c4ccccc4)C(=O)C3N2Nc2ccccc2)o1 (stereo not given) | 0.821 |

| Structure (SMILES) | composite z-score |
| --- | --- |
| CCCNC(=O)[C@@H]1c2ccccc2C(=O)N(Cc2ccc(OC(F)(F)F)cc2)[C@H]1c1ccc(CO)cc1 | 0.368 |
| CC(C)C(CO)N1C(=O)[C@@H]2[C@H]3C(=O)OCC=C[C@H]3OC23C=CCN(c2ccc(Cl)cc2)C(=O)[C@@H]13 (stereo not given in full) | -0.934 |
| CC(C)c1ccc(NN2C(C(O)c3ccc(F)cc3)C=CC3C(=O)N(c4ccccc4)C(=O)C32)cc1 (stereo not given) | 0.989 |
| OCCCC1=CC(c2ccc(CN3CCCC3)cc2)N(Cc2cc3c(cc2Br)OCO3)CC1 (stereo not given) | 0.65 |
| COc1cc2c(cc1O)C(c1cccs1)N(Cc1cc3c(cc1Br)OCO3)CC2 (stereo not given) | 0.976 |
| CCCNC(=O)[C@@]1(Sc2ccc(C)cc2)CC(=O)N(C2Cc3ccccc3C2)[C@@H]1c1ccc(CO)cc1I | 0.34 |
| CC(C)=C1C(=O)C(c2ccccc2)=C2CN3C(=O)N(CCc4ccccc4)C(=O)[C@]3(Cc3ccc(C(F)(F)F)cc3)[C@H]21 | -0.0056 |
| COc1cccc(C)c1NC(=O)O[C@H]1[C@H](OC(=O)Nc2ccccc2-c2ccccc2)[C@H](OC(=O)Nc2ccccc2-c2ccccc2)[C@@H](OC)O[C@@H]1CO | 0.974 |
| COCCCNC(=O)[C@@]1(CCC(=O)OC(C)(C)C)N=C(c2ccc(OCCCO)cc2)O[C@H]1c1ccccc1N=[N+]=[N-] | 1.05 |
| COc1cc2c(cc1O)C(c1ccc(CN3CCCC3)cc1)N(Cc1cc3c(cc1Br)OCO3)CC2 (stereo not given) | 0.516 |
| CCCC[C@@H](O)C1=C(COC)C[C@H]2C(=O)N(C)C(=O)[C@H]2[C@H]1CO | 0.171 |
| COC(=O)C(CC#Cc1ccc2c(c1)[C@]1(C(=O)N2)[C@H](c2ccc(O)cc2)N2[C@H](c3ccccc3)[C@H](c3ccccc3)OC(=O)[C@H]2[C@@H]1C(=O)NC[C@H](O)c1ccccc1)C(=O)OC | 0.733 |
| COC(=O)C1=CC(CCCO)=CC(c2ccc(CN3CCCC3)cc2)N(Cc2cccc(OC(F)(F)F)c2)C=C1C(=O)OC (stereo not given) | 1 |
| NC(=O)NCC#Cc1ccc2c(c1)[C@]1(C(=O)N2)[C@H](c2ccccc2OCCO)N2[C@H](c3ccccc3)[C@H](c3ccccc3)OC(=O)[C@H]2[C@@H]1C(=O)O | 0.277 |
| COC(=O)[C@@H]1N=C(c2ccc(OCCCO)cc2)O[C@@H]1c1ccccc1 | -0.887 |
| C=CCC(OC(C)=O)[C@@H]1[C@@H](N(Cc2cccc3ccccc23)C(=O)Cc2ccc(OC)cc2)c2cc(OCCCO)ccc2N1C(=O)c1ccc(-c2ccccc2)cc1 (stereo not given in full) | 0.701 |
| CC(C)[Si]1(C(C)C)OCc2cc(-c3ccc(-c4ccc(Cl)c(Cl)c4)o3)nc(-c3ccccc3)c21 | -1.32 |
